For 24 compounds, growth inhibition results are on record in PubChem BioAssay (NCI).

Experiment [1] can be described thus: NCI Yeast Anticancer Drug Screen. Data for the mec2-1 strain (AID 157). The following applies: S. cerevisiae mec2-1 strain, at 50.0 µM, hits give high values. An outline of the steps: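 Each compound was tested on mec2-1 yeast, a strain altered in DNA damage repair or cell cycle control. Growth inhibition is reported relative to vehicle.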
A short description of experiment [2]: NCI Yeast Anticancer Drug Screen. Data for the sgs1 mgt1 strain (AID 161).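 Further: 0% = growth of cultures given vehicle only.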 To be noted: S. cerevisiae sgs1 mgt1 strain, at 50.0 µM, hits give high values. In outline: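 Genetically altered yeast, compound exposure, growth inhibition relative to vehicle.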
Experiment [3] is described as follows: NCI Yeast Anticancer Drug Screen. Data for the cln2 rad14 strain (AID 165).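 Further: 0% = growth equal to vehicle treated cultures.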 To be noted: S. cerevisiae cln2 rad14 strain, at 50.0 µM, hits give high values. An outline of the steps: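 Test compounds were added to cln2 rad14 yeast cultures; inhibition of growth was then determined by comparison with vehicle treatment.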
A short description of experiment [4]: NCI Yeast Anticancer Drug Screen. Data for the bub3 strain (AID 167). To be noted: S. cerevisiae bub3 mutant strain, at 50.0 µM, hits give high values. In outline:
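Part of a panel of yeast mutants defective in DNA damage repair or cell cycle regulation. Each strain is grown with compound, and inhibition is calculated relative to solvent-treated cultures.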

Experiment [5] is described as follows: NCI Yeast Anticancer Drug Screen. Data for the mlh1 rad18 strain (AID 175). To be noted: S. cerevisiae mlh1 rad18 strain growth inhibition; at 50.0 µM; hits give high values. An outline of the steps: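 Inhibition values reflect reduced growth of mutant yeast versus vehicle-treated controls following compound exposure; the mutations affect DNA damage repair.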

Molecules are shown by their SMILES. This is part of a sample that, as a whole, favours compounds with a hit. Of some 79,000 tested, about 15% had one in any assay. Unmarked numbers belong to inactive results. Active and inactive are the calls of the source. No stated cut-off is given here; in the data, active means growth inhibition above about 70%; inactive means the rest.

Turning to `CCCOCc1cn[nH]n1`, the growth inhibition in experiment [1] was 5.25%; in experiment [2], 8.3%; in experiment [3], -8.85%; in experiment [4], -8.95%; in experiment [5] it was -2.35%.

Take `CC(=O)NNC(=S)N/C=C/c1c(C)ccc([N+](=O)[O-])c1[N+](=O)[O-]`: the growth inhibition was -28.4% in experiment [2], -31.9% in experiment [3], -36% in experiment [4] and -2.8% in experiment [5].

In the case of `COC1OC(CO)C(OC)C(O)C1O` (stereo unspecified), the growth inhibition is 0.2% in experiment [1], 0.2% in experiment [2], -6.7% in experiment [3] and -2.2% in experiment [5].

As to `CCOC(=O)c1c(C)[nH]c(C)c1C=O`, the growth inhibition is -0.05% in experiment [1]; 3.15% in experiment [2]; -1.15% in experiment [3]; 52.5% in experiment [4]; 3.9% in experiment [5].

On to `COc1cc(OC)c(NC(=O)C(Sc2nc(C)cc(C)c2C#N)c2ccccc2)cc1Cl` (stereo unspecified), for which the growth inhibition in experiment [1] was -19.9%; in experiment [2], -4.95%; in experiment [3], 22.2%; in experiment [4], 1.6%; in experiment [5], 5.9%.

In the case of `CCCCc1ccc2nc(NC(=O)OC)[nH]c2c1`, the growth inhibition was 21.5% in experiment [1]; 13.6% in experiment [2]; 28.8% in experiment [3]; 21.5% in experiment [4]; 11.1% in experiment [5].

With `C/C(O)=C(/C=N/C(=S)Nc1ccccc1)C(=O)Nc1ccccc1C`, the growth inhibition is 5.6% in experiment [1]; 40.3% in experiment [2]; -4.5% in experiment [3]; 27.7% in experiment [4]; 24.9% in experiment [5].

In the case of `CC(CC(CCC(=O)O)(c1ccccc1)c1ccccc1)N(C)C` (stereo unspecified), the growth inhibition in experiment [1] is -4.7%; in experiment [2], 9.45%; in experiment [3], -0.1%; in experiment [4], 7.95%; in experiment [5] it was 13.4%.

`CCN(CC)CCN1CNC(=S)NC1`: the growth inhibition is -20.6% in experiment [1]; 11.2% in experiment [2]; -1.8% in experiment [3]; -1.2% in experiment [4]; -7.15% in experiment [5].

Turning to `O=C(Nc1c(Cl)cc(Cl)cc1Cl)ON=C1CCCCC1`, the growth inhibition in experiment [1] is -19%; in experiment [2], 11.1%; in experiment [3], 12.9%; in experiment [4], 15.5%; in experiment [5], 3.6%.

For `CC(=O)Nc1ncc(S(=O)(=O)c2ccc([N+](=O)[O-])cc2)s1`, the growth inhibition in experiment [1] was -57.5%; in experiment [2], -17.1%; in experiment [3], -7.55%; in experiment [4], -41.2%; in experiment [5] it was -32.1%.

As to `O=C(O)c1ccc([N+](=O)[O-])cc1S(=O)(=O)O`, the growth inhibition in experiment [1] is -6.8%; in experiment [2], -24.3%; in experiment [3] it was -22.9%; in experiment [4], -8.4%; in experiment [5], -4.55%.

On to `O=C(NCc1ccccc1)c1cccc([N+](=O)[O-])c1`, for which the growth inhibition is 19.9% in experiment [2], -47% in experiment [3], 22.9% in experiment [4] and 15.6% in experiment [5].

Turning to `Cc1ccnc(Nc2nc3ccccc3[nH]2)n1`, the growth inhibition in experiment [1] is -10.9%; in experiment [2] it was 4.5%; in experiment [3], 14.1%; in experiment [4], 8.6%; in experiment [5] it was 8.85%.

Regarding `CC(=O)C1C(=O)C(=O)N(c2cccc([N+](=O)[O-])c2)C1=O` (stereo unspecified), the growth inhibition was -23.9% in experiment [1]; -8.75% in experiment [2]; -9.3% in experiment [3]; -23.4% in experiment [4]; -54.3% in experiment [5].

As for `CCC(=O)C1C(=O)c2ccccc2C1=O`, the growth inhibition was -12.6% in experiment [1]; -17.5% in experiment [2]; -13.8% in experiment [3]; 6.1% in experiment [4]; 20.4% in experiment [5].

With `C[C@H](CCC[C@H](C)OS(=O)(=O)c1ccccc1)OS(=O)(=O)c1ccccc1`, the growth inhibition in experiment [2] is 5.85%; in experiment [3], 4.55%; in experiment [4], -8.15%; in experiment [5], -16.6%.

For `C/C(=N\Nc1ccc([N+](=O)[O-])cc1[N+](=O)[O-])c1ccc(Br)cc1`, the growth inhibition in experiment [1] is -2.2%; in experiment [2], 2.35%; in experiment [3] it was -12.8%; in experiment [4], 8.7%; in experiment [5], 3.05%.

For `c1ccc(-c2ccc3ccccc3c2)cc1`, the growth inhibition in experiment [1] was -6.65%; in experiment [2] it was -3.3%; in experiment [3] it was -2.65%; in experiment [4], -0.8%; in experiment [5] it was -14.2%.

For the compound `Nc1ccccc1SC1CC(=O)N(c2ccc(Cl)c(Cl)c2)C1=O` (stereo unspecified), the growth inhibition in experiment [1] was -21.6%; in experiment [2], 4.7%; in experiment [3], -15.9%; in experiment [4], 1.15%; in experiment [5], -5.4%.

Take `CCC(=O)Oc1c(C)cc(O)c2ccccc12`: the growth inhibition in experiment [1] was -49.6%; in experiment [2] it was 18.7%; in experiment [3], 52.9%; in experiment [4], 35.2%; in experiment [5] it was 27.7%.

Turning to `O=S(=O)(O)c1cccc2cccnc12`, the growth inhibition in experiment [1] was 1.95%; in experiment [2], 7%; in experiment [3], -14.6%; in experiment [4], 10.4%; in experiment [5] it was -0.5%.

Take `CC1(C)OC2C(CO)OC(n3ccc(=O)[nH]c3=O)C2O1` (stereo unspecified): the growth inhibition in experiment [1] was 0.9%; in experiment [2], -12.3%; in experiment [3], -7.3%; in experiment [4], 10.5%; in experiment [5], -4.35%.

As for `c1ccc(Oc2c3ccccc3nc3ccccc23)cc1`, the growth inhibition was -18.4% in experiment [1]; -13.2% in experiment [2]; 4.25% in experiment [3]; -5.7% in experiment [4]; 87.9% (active) in experiment [5].
